Holding throughout (assay): DAPPL (digital affinity profiling via proximity ligation, sequencing); 10 mM Tris-HCl pH 7.5, 50 mM NaCl, 1 mM DTT, 4% glycerol, room temperature, 30 min; GST-TFs on glutathione beads, 16-mer random dsDNA library, 0.1% formaldehyde crosslink after washing; high values mean tight binding
The target in one assay is T1, FEV (Homo sapiens, UniProt Q99581 1-238).
T1 sequence: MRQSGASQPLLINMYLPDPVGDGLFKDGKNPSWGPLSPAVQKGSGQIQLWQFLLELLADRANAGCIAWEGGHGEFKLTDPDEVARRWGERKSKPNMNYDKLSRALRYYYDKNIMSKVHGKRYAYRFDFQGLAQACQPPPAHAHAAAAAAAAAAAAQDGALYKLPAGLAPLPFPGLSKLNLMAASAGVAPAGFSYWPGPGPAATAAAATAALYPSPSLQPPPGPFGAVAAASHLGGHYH
To be noted: protein: recombinant; tags: N-terminal GST; dsDNA, one strand shown. In short, it runs like this:
(§1)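 Beads coated with glutathione captured GST-fused human transcription factors that had been expressed in yeast, and the factors were then given DNA barcodes and pooled with a tag-only sample. The pools were incubated with 200 nmole of a random double-stranded 16-mer DNA library in Tris/NaCl/DTT/glycerol buffer for 30 min at room temperature, washed, crosslinked with 0.1% formaldehyde and proximity-ligated with BsaI/T4 ligase at 37 °C for 1 h. PCR amplification and Illumina NextSeq500 sequencing came last. Binding signal is each hexamer's read frequency for a factor divided by its frequency for the tag-only sample.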

The target in another assay is ETV5 (Homo sapiens, UniProt P41161 1-510). To be noted: protein: recombinant; tags: N-terminal GST; dsDNA, one strand shown. In short, it runs like this: as §1
Sequence of ETV5 (P41161 whole entry): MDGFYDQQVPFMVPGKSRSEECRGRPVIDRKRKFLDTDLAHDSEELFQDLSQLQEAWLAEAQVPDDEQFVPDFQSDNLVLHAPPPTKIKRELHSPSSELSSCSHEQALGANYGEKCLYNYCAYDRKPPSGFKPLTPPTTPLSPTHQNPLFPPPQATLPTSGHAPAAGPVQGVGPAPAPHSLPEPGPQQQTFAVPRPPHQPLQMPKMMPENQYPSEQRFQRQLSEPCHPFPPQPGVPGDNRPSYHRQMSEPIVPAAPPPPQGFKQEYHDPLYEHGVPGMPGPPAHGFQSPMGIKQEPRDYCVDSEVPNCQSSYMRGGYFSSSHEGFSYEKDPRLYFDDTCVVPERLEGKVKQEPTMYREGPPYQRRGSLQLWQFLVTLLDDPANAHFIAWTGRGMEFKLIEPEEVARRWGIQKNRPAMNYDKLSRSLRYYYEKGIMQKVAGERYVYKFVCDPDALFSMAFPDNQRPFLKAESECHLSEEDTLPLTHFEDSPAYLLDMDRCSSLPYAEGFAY
A further assay addresses HSF1 (Homo sapiens, UniProt Q00613 1-529). To be noted: protein: recombinant; tags: N-terminal GST; chain copies: 3; dsDNA, one strand shown. In a few lines:
as §1

Another assay concerns the target T2, SPIC (Homo sapiens, UniProt Q8N5J4 1-248).
T2 sequence: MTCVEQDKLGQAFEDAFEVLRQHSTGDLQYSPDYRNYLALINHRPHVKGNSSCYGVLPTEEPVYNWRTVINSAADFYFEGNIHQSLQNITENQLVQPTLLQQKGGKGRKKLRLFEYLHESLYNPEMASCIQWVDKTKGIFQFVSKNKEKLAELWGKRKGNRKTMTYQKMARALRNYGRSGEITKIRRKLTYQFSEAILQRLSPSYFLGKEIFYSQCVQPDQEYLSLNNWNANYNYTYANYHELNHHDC
To be noted: protein: recombinant; tags: N-terminal GST; dsDNA, one strand shown. In short, it runs like this:
as §1

The next assay concerns the target ELF4 (Homo sapiens, UniProt Q99607 1-663). To be noted: protein: recombinant; tags: N-terminal GST; dsDNA, one strand shown. In a few lines:
as §1

The target of another assay is T3, ELK4 (Homo sapiens, UniProt P28324-2 1-405).
T3 sequence: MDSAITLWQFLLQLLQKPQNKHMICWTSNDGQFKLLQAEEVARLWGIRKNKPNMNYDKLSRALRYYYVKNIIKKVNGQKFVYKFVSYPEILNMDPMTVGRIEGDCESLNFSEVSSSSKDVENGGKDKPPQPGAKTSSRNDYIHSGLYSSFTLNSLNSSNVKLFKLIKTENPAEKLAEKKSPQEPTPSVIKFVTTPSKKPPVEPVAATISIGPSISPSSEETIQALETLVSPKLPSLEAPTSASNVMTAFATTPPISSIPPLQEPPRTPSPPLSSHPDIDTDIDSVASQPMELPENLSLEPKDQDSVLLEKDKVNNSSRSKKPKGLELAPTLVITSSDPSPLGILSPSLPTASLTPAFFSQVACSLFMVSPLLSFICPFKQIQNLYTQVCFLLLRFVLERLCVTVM
To be noted: protein: recombinant; tags: N-terminal GST; dsDNA, one strand shown. In a few lines: as §1

In another assay the target is T4, ETV2 (Homo sapiens, UniProt O00321 1-342).
T4 sequence: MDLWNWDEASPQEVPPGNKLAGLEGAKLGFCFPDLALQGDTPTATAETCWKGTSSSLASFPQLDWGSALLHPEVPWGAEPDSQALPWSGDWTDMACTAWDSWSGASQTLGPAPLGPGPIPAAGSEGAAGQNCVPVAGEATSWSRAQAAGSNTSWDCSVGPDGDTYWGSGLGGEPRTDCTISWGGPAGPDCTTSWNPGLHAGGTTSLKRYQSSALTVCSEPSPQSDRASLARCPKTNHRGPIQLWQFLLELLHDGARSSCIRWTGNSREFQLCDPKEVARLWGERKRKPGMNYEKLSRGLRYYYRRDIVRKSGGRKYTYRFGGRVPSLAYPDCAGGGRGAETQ
To be noted: protein: recombinant; tags: N-terminal GST; dsDNA, one strand shown. In a few lines: as §1

For another assay, the target named is T5, ELF3 (Homo sapiens, UniProt P78545 1-371).
T5 sequence: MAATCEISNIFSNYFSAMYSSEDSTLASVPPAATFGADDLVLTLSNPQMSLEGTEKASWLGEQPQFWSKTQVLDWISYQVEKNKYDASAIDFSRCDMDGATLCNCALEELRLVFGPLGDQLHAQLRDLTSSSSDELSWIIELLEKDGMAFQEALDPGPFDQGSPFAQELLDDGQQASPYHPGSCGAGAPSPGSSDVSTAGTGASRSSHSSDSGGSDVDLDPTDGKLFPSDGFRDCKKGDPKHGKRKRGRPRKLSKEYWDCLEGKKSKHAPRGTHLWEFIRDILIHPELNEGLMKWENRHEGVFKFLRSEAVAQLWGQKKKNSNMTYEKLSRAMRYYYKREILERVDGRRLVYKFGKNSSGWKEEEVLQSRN
To be noted: protein: recombinant; tags: N-terminal GST; dsDNA, one strand shown. In a few lines: as §1

The target in a further assay is CRX (Homo sapiens, UniProt O43186 1-299). To be noted: protein: recombinant; tags: N-terminal GST; dsDNA, one strand shown. In short, it runs like this:
as §1

The target in the next assay is ETV1 (Homo sapiens, UniProt P50549 1-477). To be noted: protein: recombinant; tags: N-terminal GST; dsDNA, one strand shown. In a few lines: as §1
Sequence of ETV1 (P50549 whole entry): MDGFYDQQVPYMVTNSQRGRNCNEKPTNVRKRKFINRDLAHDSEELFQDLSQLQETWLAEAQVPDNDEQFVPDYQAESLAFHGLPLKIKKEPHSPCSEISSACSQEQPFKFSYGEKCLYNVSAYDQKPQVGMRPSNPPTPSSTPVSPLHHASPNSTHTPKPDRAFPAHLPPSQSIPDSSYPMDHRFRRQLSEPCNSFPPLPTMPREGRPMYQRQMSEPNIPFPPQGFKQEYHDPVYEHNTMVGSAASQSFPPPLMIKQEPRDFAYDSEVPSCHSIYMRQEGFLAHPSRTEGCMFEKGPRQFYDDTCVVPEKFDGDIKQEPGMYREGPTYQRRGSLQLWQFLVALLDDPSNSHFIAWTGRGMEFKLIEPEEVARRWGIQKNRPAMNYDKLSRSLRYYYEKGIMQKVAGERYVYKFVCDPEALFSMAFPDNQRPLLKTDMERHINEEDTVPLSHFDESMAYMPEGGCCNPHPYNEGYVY
The target of another assay is T6, ERF (Homo sapiens, UniProt P50548 1-548).
T6 sequence: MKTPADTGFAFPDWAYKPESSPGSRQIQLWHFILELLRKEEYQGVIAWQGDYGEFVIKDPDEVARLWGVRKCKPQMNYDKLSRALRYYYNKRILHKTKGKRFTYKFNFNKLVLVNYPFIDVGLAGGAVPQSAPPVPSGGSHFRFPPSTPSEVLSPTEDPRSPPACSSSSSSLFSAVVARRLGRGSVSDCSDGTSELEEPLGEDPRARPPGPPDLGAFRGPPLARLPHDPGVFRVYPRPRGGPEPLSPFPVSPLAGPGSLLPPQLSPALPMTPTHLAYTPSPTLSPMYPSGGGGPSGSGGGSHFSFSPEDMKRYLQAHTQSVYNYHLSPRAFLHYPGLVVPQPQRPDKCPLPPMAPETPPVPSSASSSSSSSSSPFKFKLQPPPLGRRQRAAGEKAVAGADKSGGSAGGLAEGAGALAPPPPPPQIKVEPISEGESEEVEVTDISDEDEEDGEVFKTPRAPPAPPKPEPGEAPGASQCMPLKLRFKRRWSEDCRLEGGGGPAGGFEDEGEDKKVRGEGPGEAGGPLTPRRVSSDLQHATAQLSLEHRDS
To be noted: protein: recombinant; tags: N-terminal GST; dsDNA, one strand shown. In short, it runs like this:
as §1

A further assay deals with T7, ETV3L (Homo sapiens, UniProt Q6ZN32 1-361).
T7 sequence: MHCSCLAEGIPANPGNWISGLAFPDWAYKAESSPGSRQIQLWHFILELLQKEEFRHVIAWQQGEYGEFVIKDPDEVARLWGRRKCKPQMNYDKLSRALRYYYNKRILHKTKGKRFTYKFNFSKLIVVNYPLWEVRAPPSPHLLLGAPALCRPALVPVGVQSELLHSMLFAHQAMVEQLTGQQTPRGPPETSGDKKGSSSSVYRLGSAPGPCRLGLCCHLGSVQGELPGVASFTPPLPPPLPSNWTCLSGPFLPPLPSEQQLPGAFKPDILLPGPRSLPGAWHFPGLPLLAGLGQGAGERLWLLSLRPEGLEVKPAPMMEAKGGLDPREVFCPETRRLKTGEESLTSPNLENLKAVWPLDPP
To be noted: protein: recombinant; tags: N-terminal GST; dsDNA, one strand shown. In a few lines:
as §1

In the next assay the target is T8, ETS2 (Homo sapiens, UniProt P15036 1-469).
T8 sequence: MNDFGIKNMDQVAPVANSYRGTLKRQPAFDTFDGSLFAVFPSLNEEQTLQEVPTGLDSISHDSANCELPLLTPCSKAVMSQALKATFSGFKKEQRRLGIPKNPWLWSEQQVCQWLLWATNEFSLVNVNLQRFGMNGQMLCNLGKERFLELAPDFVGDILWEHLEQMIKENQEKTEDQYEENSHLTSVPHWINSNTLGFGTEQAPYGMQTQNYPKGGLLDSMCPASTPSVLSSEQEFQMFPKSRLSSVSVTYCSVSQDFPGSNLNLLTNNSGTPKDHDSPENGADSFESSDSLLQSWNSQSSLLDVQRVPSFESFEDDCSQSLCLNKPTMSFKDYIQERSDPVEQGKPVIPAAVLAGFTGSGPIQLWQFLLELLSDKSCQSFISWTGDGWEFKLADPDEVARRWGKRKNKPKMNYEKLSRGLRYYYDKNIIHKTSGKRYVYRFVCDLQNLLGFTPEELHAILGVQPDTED
To be noted: protein: recombinant; tags: N-terminal GST; dsDNA, one strand shown. In short, it runs like this: as §1

The next assay concerns the target T9, SPDEF (Homo sapiens, UniProt O95238 1-335).
T9 sequence: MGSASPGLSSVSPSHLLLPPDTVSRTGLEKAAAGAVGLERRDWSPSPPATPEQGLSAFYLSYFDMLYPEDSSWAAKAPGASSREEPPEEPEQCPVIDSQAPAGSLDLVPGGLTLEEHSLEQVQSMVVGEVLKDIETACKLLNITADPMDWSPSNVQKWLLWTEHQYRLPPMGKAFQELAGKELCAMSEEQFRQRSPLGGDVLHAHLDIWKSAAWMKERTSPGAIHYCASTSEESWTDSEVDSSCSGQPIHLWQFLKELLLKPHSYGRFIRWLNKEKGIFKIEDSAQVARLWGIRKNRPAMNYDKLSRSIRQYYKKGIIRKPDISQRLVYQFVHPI
To be noted: protein: recombinant; tags: N-terminal GST; dsDNA, one strand shown. In a few lines:
as §1

Another assay has as its target T10, ETV7 (Homo sapiens, UniProt Q9Y603 1-341).
T10 sequence: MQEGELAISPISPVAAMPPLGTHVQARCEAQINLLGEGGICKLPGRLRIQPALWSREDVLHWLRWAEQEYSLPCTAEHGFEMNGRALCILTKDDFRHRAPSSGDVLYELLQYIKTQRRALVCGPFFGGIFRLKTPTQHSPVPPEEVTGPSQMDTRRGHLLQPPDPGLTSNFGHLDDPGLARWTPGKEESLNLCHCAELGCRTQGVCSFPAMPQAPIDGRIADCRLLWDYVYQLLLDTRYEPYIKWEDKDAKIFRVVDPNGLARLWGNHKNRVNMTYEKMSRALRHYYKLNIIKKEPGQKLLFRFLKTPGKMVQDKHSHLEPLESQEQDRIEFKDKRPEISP
To be noted: protein: recombinant; tags: N-terminal GST; dsDNA, one strand shown. In a few lines: as §1

Another assay deals with T11, ELF5 (Homo sapiens, UniProt Q9UKW6-2 1-255).
T11 sequence: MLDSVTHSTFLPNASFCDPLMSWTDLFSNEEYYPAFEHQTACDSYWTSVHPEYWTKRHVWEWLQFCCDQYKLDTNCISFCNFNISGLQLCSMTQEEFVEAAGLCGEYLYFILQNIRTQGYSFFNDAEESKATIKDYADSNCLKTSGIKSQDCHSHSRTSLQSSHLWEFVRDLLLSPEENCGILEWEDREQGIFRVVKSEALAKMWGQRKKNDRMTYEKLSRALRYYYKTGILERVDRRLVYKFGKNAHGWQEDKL
To be noted: protein: recombinant; tags: N-terminal GST; dsDNA, one strand shown. In short, it runs like this:
as §1

The target in a further assay is T12, ETV3 (Homo sapiens, UniProt P41162-2 1-143).
T12 sequence: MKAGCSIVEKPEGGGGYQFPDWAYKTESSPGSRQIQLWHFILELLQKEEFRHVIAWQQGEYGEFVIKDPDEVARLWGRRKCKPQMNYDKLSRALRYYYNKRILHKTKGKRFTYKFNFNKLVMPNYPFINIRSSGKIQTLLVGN
To be noted: protein: recombinant; tags: N-terminal GST; dsDNA, one strand shown. In short, it runs like this:
as §1

For the next assay, the target named is ETV6 (Homo sapiens, UniProt P41212 1-452). To be noted: protein: recombinant; tags: N-terminal GST; dsDNA, one strand shown. In a few lines: as §1
Sequence of ETV6 (P41212 whole entry): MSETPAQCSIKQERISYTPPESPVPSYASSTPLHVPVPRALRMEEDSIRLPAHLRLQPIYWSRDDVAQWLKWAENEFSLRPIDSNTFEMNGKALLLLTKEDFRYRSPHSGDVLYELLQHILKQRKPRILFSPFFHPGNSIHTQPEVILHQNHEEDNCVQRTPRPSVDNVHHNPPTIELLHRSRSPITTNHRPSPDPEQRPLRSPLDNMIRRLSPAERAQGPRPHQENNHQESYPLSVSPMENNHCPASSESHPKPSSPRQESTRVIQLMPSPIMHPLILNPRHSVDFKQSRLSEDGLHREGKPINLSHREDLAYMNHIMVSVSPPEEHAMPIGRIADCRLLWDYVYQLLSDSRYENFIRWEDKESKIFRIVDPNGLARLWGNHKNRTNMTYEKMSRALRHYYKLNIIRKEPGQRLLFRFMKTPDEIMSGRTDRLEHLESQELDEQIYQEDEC

Sequence of HSF1 (Q00613 whole entry): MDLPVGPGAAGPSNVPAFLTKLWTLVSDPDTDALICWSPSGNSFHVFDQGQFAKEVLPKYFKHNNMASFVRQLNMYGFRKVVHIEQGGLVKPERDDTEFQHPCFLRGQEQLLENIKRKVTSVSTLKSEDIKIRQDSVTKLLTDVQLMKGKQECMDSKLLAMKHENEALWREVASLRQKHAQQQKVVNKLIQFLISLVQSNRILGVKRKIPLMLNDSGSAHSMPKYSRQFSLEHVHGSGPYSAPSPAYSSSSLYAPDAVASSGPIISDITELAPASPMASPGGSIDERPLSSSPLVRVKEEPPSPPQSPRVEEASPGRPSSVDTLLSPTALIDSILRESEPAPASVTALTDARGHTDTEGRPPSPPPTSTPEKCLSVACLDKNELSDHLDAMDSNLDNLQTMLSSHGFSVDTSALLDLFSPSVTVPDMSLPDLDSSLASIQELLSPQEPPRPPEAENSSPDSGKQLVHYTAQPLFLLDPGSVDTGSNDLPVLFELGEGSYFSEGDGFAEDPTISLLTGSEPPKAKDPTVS
Sequence of CRX (O43186 whole entry): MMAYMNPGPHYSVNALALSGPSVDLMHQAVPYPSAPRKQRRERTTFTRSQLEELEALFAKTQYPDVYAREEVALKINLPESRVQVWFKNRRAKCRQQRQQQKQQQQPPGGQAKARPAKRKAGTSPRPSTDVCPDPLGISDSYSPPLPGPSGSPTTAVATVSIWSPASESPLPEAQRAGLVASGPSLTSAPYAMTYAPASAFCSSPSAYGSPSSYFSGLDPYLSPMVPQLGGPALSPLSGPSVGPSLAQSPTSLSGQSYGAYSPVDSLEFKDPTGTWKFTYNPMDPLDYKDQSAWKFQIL
Sequence of ELF4 (Q99607 whole entry): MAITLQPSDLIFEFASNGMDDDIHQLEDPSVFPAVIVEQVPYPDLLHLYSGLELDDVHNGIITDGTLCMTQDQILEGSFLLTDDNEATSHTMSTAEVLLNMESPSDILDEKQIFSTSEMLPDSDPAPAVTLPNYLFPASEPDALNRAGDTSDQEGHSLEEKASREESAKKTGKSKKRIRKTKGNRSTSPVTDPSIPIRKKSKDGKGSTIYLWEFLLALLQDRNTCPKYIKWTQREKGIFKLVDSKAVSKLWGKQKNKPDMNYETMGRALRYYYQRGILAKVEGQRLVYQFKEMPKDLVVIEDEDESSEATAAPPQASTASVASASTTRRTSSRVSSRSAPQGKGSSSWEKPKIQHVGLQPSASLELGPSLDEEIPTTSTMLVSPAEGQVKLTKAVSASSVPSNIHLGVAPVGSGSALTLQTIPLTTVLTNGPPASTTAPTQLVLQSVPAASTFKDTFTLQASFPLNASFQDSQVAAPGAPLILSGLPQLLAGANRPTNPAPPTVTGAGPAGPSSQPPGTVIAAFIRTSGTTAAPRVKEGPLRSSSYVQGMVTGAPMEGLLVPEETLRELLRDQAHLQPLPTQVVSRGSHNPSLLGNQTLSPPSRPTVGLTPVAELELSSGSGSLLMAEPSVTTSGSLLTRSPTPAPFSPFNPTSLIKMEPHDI

As for ACCTTA, the binding signal in the assay with FEV is 1.27 fold enrichment (6-mer frequency, TF over GST control); with ETV5, 1.23 fold enrichment (6-mer frequency, TF over GST control); in the assay with HSF1 it was 1.19 fold enrichment (6-mer frequency, TF over GST control); with SPIC, 1.11 fold enrichment (6-mer frequency, TF over GST control); with ELF4 it was 1.24 fold enrichment (6-mer frequency, TF over GST control); with ELK4 it was 1.32 fold enrichment (6-mer frequency, TF over GST control). Moreover, the binding signal is 1.32 fold enrichment (6-mer frequency, TF over GST control) with ETV2; 1.22 fold enrichment (6-mer frequency, TF over GST control) with ELF3; 1.43 fold enrichment (6-mer frequency, TF over GST control) in the assay with CRX; 1.4 fold enrichment (6-mer frequency, TF over GST control) in the assay with ETV1; 1.29 fold enrichment (6-mer frequency, TF over GST control) with ERF; 1.19 fold enrichment (6-mer frequency, TF over GST control) with ETV3L. The binding signal with ETS2 is 1.16 fold enrichment (6-mer frequency, TF over GST control); with SPDEF, 1.3 fold enrichment (6-mer frequency, TF over GST control); in the assay with ETV7, 1.21 fold enrichment (6-mer frequency, TF over GST control); in the assay with ELF5 it was 1.26 fold enrichment (6-mer frequency, TF over GST control); in the assay with ETV3, 1.17 fold enrichment (6-mer frequency, TF over GST control); with ETV6, 1.21 fold enrichment (6-mer frequency, TF over GST control).
